Bioassay records (PubChem BioAssay)
BioA inh = blocks M. tuberculosis BioA enzyme activity. purified M. tuberculosis BioA enzyme, plate reader. inhibition, % at 9.99 µM. actives 0.096% (n = 360,000); in the data active means inhibition above about 40%
Yp Topo-I inh = blocks Yersinia pestis topoisomerase I activity; activity, % at 10 µM; AID 504884; Y. pestis Topo-I cleavage product accumulation, plate reader; actives 0.064% (n = 360,000); in the data active means activity above about 50%, passing the limit was not always enough
DUSP3 inh = blocks human VHR1 dual specificity phosphatase; recombinant VHR phosphatase, pNPP absorbance; inhibition, % at 13.3 µM; actives 0.52% (n = 290,000); in the data active means inhibition above about 50%
FadD28 binding = blocks FadD28 binding to the bisubstrate probe. fluorescence polarization. inhibition, % at 12.5 µM. actives 0.22% (n = 360,000). AID 588549; in the data active means inhibition above about 8.5%, passing the limit was not always enough
MazEF act = increases E. coli MazEF RNase cleavage of RNA; P0AE70; FAM/BHQ RNA-DNA oligo cleavage fluorescence, 5 h; activation, % at 20 µM; actives 0.32% (n = 350,000); in the data active means activation above about 50%
TcdB GH inh = blocks C. difficile toxin B glycohydrolase activity; TcdB glycohydrolase enzymatic assay, plate reader; inhibition, % at 9.99 µM; actives 0.24% (n = 350,000); AID 652162; in the data active means inhibition above about 10%
An asterisk follows results filed as active; · = no result given; + = active, no number. This is a sample that favours compounds with a hit; in the whole collection about 1% have one here.

SMILES | BioA inh | Yp Topo-I inh | DUSP3 inh | FadD28 binding | MazEF act | TcdB GH inh
Cc1c(NC(=O)COC(=O)CSc2ccc(C(N)=O)cc2[N+](=O)[O-])c(=O)n(-c2ccccc2)n1C | 2 | 9 | -2 | 0 | 8 | -2
CSc1ccccc1NC(=O)Nc1cccc(Cl)c1 | -1 | -4 | 17 | -6 | 119* | -1
COc1ccc(S(=O)(=O)N(C)C[C@@H]2Oc3ccc(NC(=O)C4CCCCC4)cc3C(=O)N([C@@H](C)CO)C[C@@H]2C)cc1 | -1 | · | · | · | · | 1
C#CCN1C(=O)S/C(=C\c2cc3c(cc2OC)OCO3)C1=O | -4 | 1 | 13 | -3 | 196* | 1
CCCC#Cc1cnc2c(c1)C(=O)N([C@@H](C)CO)C[C@H](C)[C@H](CN(C)C(=O)Nc1ccc(OC)cc1)O2 | 0 | · | · | · | · | 0
C[C@H]1CN([C@@H](C)CO)C(=O)c2cc(-c3ccncc3)cnc2O[C@H]1CN(C)C(=O)NC1CCCC1 | -2 | · | · | · | · | -1
CC(C)c1ccc[n+](-c2nc([O-])sc2C=O)c1 | -2 | 8 | 5 | -2 | -4 | 1
CC1CCCCN1CCCNC(=O)c1ccc(Br)cc1 (stereo not given) | 1 | 8 | 58* | -1 | -4 | -1
Cn1cc(C=C2C(=O)NC(=O)NC2=O)c2ccccc21 | -1 | 12 | 22 | 0 | + | 0
CO[C@H]1CN(C)C(=O)c2ccc(NS(=O)(=O)c3ccc(Cl)cc3)cc2OC[C@@H](C)NC[C@H]1C | 13 | · | · | · | · | ·
Cc1cc(C)c(Nc2n[nH]c(=S)s2)cc1C | -2 | 5 | · | -3 | 4 | 1
CCOC(=O)C1CCCN(C2=NC(=O)/C(=C/c3ccc(OC)cc3)S2)C1 (stereo not given) | -1 | 26 | -12 | -1 | 5 | 1
O=C(CCN1C(=O)/C(=C\c2ccco2)SC1=S)Nc1ccc(C(=O)O)c(O)c1 | 0 | -15 | -9 | 15* | -2 | -1
CO[C@@H]1CN(C)C(=O)c2ccc(NC(=O)CC(F)(F)F)cc2OC[C@@H](C)N(C(=O)C2CC2)C[C@@H]1C | · | · | · | · | · | 1
CC1=C(C(=O)NC2CC(C)(C)Cc3c2cnn3-c2cccc(F)c2)OCCO1 (stereo not given) | 58* | 16 | 18 | -1 | 4 | 1
Cc1noc(C)c1NC(=O)Nc1ccc2c(c1)C(=O)N([C@@H](C)CO)C[C@@H](C)[C@H](CN(C)Cc1ccc(C(=O)O)cc1)OCCCC[C@@H](C)O2 | -3 | · | · | · | · | ·
CC1(C)c2ccccc2N2CCC(=O)NC21/C=C/c1ccco1 (stereo not given) | -8 | 7 | 7 | 2 | 106* | ·
CCN1CCN(C(=S)c2ccc(OCC(=O)NCc3ccccc3)cc2)CC1 | · | -10 | 1 | -3 | 5 | 2
Cc1ccc2c(c1)CC1(CN2C)C(=O)NC(=O)N(c2ccc(C)c(C)c2)C1=O (stereo not given) | -3 | 10 | 50* | 1 | -4 | ·
CCN(CCNc1ccc([N+](=O)[O-])c2cccnc12)S(=O)(=O)c1ccc(Cl)cc1 | -2 | 18 | 17 | -2 | 8 | ·
Cc1nc2[nH]c(=S)[nH]c(=O)c2nc1C | -1 | -6 | · | -4 | 2 | 2
Cc1cccc(NC(=S)NNC(=O)c2csc3c2CCC(C)C3)c1 (stereo not given) | 0 | 2 | -2 | 14* | 1 | 0
CCCCn1c(-c2ccccc2C)nc2cc3[nH]c(=O)c(C(C)C)nc3cc21 | 4 | 21 | 24 | -4 | -20 | 11*
O=C(Nc1ccc(F)cc1)Nc1ccc(N2CCCC2)c(S(=O)(=O)Nc2ccccc2Cl)c1 | · | -16 | 6 | -2 | 53* | 0
COc1ccc(C#Cc2cnc3c(c2)C(=O)N([C@H](C)CO)C[C@H](C)[C@@H](CN(C)C(=O)CC2CC2)O3)cc1 | -1 | · | · | · | · | -9
SMILES | BioA inh | Yp Topo-I inh | DUSP3 inh | FadD28 binding | MazEF act | TcdB GH inh
COC(=O)Cc1c(C)c2ccc(OCC(=O)N(C)C)cc2oc1=O | 1 | 6 | 51* | 1 | 5 | ·
COc1ccc(C(=O)CSc2cc(C)[nH]c(=O)n2)cc1 | -1 | -8 | 50* | -3 | -3 | 0
CCN(CC(=O)Nc1ccc(C(=O)OC)cc1)C1CCCCC1 | 0 | 10 | 30 | -1 | 157* | 0
Cc1cccc(NC(=O)Cn2c(=O)oc3ccccc32)c1 | 0 | 2 | -1 | 35* | 11 | ·
Cc1ccc(S(=O)(=O)N(C)C[C@@H]2OCCCC[C@@H](C)Oc3ccc(NS(=O)(=O)c4cn(C)cn4)cc3C(=O)N([C@@H](C)CO)C[C@H]2C)cc1 | 0 | · | · | · | · | 0
CNC[C@@H]1OCCCC[C@H](C)Oc2ccc(NC(=O)c3ccccc3)cc2C(=O)N([C@H](C)CO)C[C@H]1C | -4 | · | · | · | · | 1
